KLK7 zymogen act: activates the human kallikrein-7 zymogen; activation, % at 7 µM; purified proKLK7, EDANS-DABCYL substrate fluorescence; 100% is mature enzyme control, 0% vehicle; P49862; actives 0.9% (n = 370,000);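 active = activation above the mean of all tested compounds plus 3 SD, computed per campaign excluding outliers beyond control limits, cut at about 13% in these data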
Target sequence (P49862 whole entry, looked up): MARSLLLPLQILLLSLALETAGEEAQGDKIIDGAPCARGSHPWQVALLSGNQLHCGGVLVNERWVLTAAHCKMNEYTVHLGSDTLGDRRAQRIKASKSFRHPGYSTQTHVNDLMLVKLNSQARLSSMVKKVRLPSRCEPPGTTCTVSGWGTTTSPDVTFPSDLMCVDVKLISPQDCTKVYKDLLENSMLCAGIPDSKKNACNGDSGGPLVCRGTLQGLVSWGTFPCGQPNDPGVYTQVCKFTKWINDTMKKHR
V-ATPase pHluor: alters yeast V-ATPase proton transport. actives 0.37% (n = 350,000). AID 504577. S. cerevisiae, pHLuorin cytosolic pH fluorescence. response, % at 10 µM; in the data active = response mostly above about 7.3%, no sharp cut-off; inactive = mostly below about 5.4%; also: actives read high
ADAM10 inh: inhibits human ADAM10; O14672; recombinant ADAM10, EDANS/DABCYL FRET peptide cleavage, 3 h; inhibition, % at 7 µM; actives 0.62% (n = 370,000);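 active = inhibition above a per-campaign cutoff equal to the mean of compounds falling between control-based bounds plus 3 SD, cut at about 20% in these data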;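 also: 0% = DMSO wells while the 100% control is not disclosed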
ADAM17 inh: ADAM17 inhibition, QFRET primary screen; inhibition, % at 6.95 µM; recombinant ADAM17, EDANS/DABCYL FRET peptide cleavage; P78536; actives 0.83% (n = 370,000);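 active = inhibition above the mean of compounds lying between control limits plus 3 SD, set per campaign, cut at about 8.5% in these data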;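 also: 0% = DMSO-only wells as the low control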
proKLK7 act conf: confirmation of human kallikrein-7 zymogen activators. shares compounds with KLK7 zymogen act. purified proKLK7, EDANS-DABCYL substrate fluorescence; scaled: vehicle 0, mature enzyme 100. activation, % at 7 µM. actives 68% (n = 3,200). AID 686949;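 active = activation, as change over the incubation, above the mean of all tested compounds plus 3 SD, cut at about 13% in these data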
EDANS-DABCYL int: fluorescence interference counter-screen for KLK7 activators; shares compounds with KLK7 zymogen act; EDANS-DABCYL substrate fluorescence interference, no enzyme, 4 h; solvent 0%, active enzyme control 100%; activation, % at 7 µM; actives 80% (n = 3,200); AID 686952;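 active = activation above the all-compound mean plus 3 SD, ignoring values outside control-based bounds, cut at about 4.8% in these data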;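 also: value is the 4 h activation minus the activation read at time zero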
EDANS interf: counter-screen for kallikrein-7 activators: EDANS-DABCYL interference, dose response; shares compounds with KLK7 zymogen act; EDANS-DABCYL peptide fluorescence interference, no enzyme; EC50, µM; actives 20% (n = 250);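 active = compounds that raise the fluorescence signal in this interference counterscreen, with EC50 at or below 10 µM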;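 also: intact quenched peptide substrate alone read at 355 nm excitation and 520 nm emission; signal is fluorescence gain from T0 to T4 after four hours at room temperature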
* = called active by the depositor. Only some compounds are listed: those with a hit (about 2.3% of all), similar ones and a draw of the others.

Results for CC(C)C[C@H](NC(=O)OC(C)(C)C)C(=O)N[C@@H](CO)[C@H](O)[C@@H]1C[C@@H]1C(=O)NC1CC1 ?
KLK7 zymogen act: 0.2; V-ATPase pHluor: 0.1; ADAM10 inh: 5.4; ADAM17 inh: -0.6

What do the screens show for `COc1ccc(-c2cc(C(F)(F)F)nc(SCC(=O)N(C)Cc3cn(C)nc3C)n2)cc1OC`?
KLK7 zymogen act: 32.5*; V-ATPase pHluor: -1.3; ADAM10 inh: -345.1; ADAM17 inh: -113.0; proKLK7 act conf: 2.6; EDANS-DABCYL int: 0.9

What do the screens show for `Cc1cccn2c(=O)c3cc(C(=O)NCCCN4CCCC4=O)n(C)c3nc12`?
KLK7 zymogen act: 14.3*; V-ATPase pHluor: -1.9; ADAM10 inh: inactive; ADAM17 inh: inactive; proKLK7 act conf: 7.1; EDANS-DABCYL int: 14.9*

What do the screens show for `CCCN1C2=C(C(=O)CC(C)(C)C2)C(c2ccc(F)cc2)C2=C1c1ccccc1C2=O` (stereo not given)?
KLK7 zymogen act: 0.0; V-ATPase pHluor: 1.4; ADAM10 inh: -3.0; ADAM17 inh: -7.7

What do the screens show for `COc1ccc(CN2C[C@H](COCc3ccccc3)Oc3cccc(Oc4ccc(C(C)C)cc4)c3S2(=O)=O)cc1`?
KLK7 zymogen act: 0.1; ADAM10 inh: -9.5; ADAM17 inh: -1.8

What do the screens show for `CCCC[C@H]1C2CC(OC(=O)Nc3ccc(Cl)cc3)C(C2)[C@H]2CCCCN21` (stereo not given in full)?
KLK7 zymogen act: 0.0; ADAM10 inh: -6.4; ADAM17 inh: -3.3

How did Cc1cc(NC(=O)c2cc(-c3ccc(O)cc3)on2)no1 do in these assays?
KLK7 zymogen act: -0.2; V-ATPase pHluor: 0.9; ADAM10 inh: 0.8; ADAM17 inh: -6.1

Results for O=C(O)c1cc2cccc(S(=O)(=O)N3CCOCC3)c2cc1O ?
KLK7 zymogen act: 13.8*; V-ATPase pHluor: -6.2; ADAM10 inh: -90.4; ADAM17 inh: -35.0; proKLK7 act conf: 70.0*; EDANS-DABCYL int: 71.5*

How did O=C(Nc1ccccc1Oc1ccccc1)c1cccc([N+](=O)[O-])c1 do in these assays?
KLK7 zymogen act: -0.1; V-ATPase pHluor: 5.4; ADAM10 inh: 10.2; ADAM17 inh: 5.3

Results for COc1ccc(C2=NC(C)(C)Cc3cc(OC)c(OC)cc32)cc1 ?
KLK7 zymogen act: 22.5*; V-ATPase pHluor: -0.7; ADAM10 inh: -16.7; ADAM17 inh: -10.1; proKLK7 act conf: 8.7; EDANS-DABCYL int: 7.1*

What do the screens show for `COc1ccc(C2C(C#N)=C(C)NC3=C2C(=O)CC(C)(C)C3)cc1` (stereo not given)?
KLK7 zymogen act: 20.6*; V-ATPase pHluor: 3.9; ADAM10 inh: inactive; ADAM17 inh: -329.0; proKLK7 act conf: 60.7*; EDANS-DABCYL int: 66.1*

What do the screens show for `O=C(NCCCN1CCOCC1)c1cc2c(s1)-c1ccccc1OC2`?
KLK7 zymogen act: 46.8*; V-ATPase pHluor: 0.4; ADAM10 inh: inactive; ADAM17 inh: inactive; proKLK7 act conf: 68.0*; EDANS-DABCYL int: 65.1*

Results for C=CC[C@@H](CC(=O)N(CCO)Cc1ccccc1)C(=O)N[C@H](C)COC(=O)[C@@H](CC=C)Cc1ccc(F)cc1 ?
KLK7 zymogen act: 0.9; V-ATPase pHluor: -2.9; ADAM10 inh: 6.4; ADAM17 inh: 2.0

How did O[C@@H]1CN(CC2CCCCC2)[C@@H](c2ccccc2)C[C@H]1n1cc(C2CC2)nn1 do in these assays?
KLK7 zymogen act: 0.3; V-ATPase pHluor: -1.0; ADAM10 inh: 2.2; ADAM17 inh: 7.0

What do the screens show for `CCc1noc(C)c1C(=O)N1CCN(CC(=O)OC)CC1`?
KLK7 zymogen act: 0.3; ADAM10 inh: -1.7; ADAM17 inh: -0.7

What do the screens show for `CNC(=O)c1cc2c(=O)n3cccc(C)c3nc2n(C(C)C)c1=N`?
KLK7 zymogen act: 90.6*; V-ATPase pHluor: -15.3; ADAM10 inh: inactive; ADAM17 inh: inactive; proKLK7 act conf: 70.7*; EDANS-DABCYL int: 71.1*

Results for Nc1ncc(-c2ccc(F)cc2)nc1N1CCN(CCO)CC1 ?
KLK7 zymogen act: 24.0*; ADAM10 inh: inactive; ADAM17 inh: -200.6; proKLK7 act conf: 8.0; EDANS-DABCYL int: 11.4*

How did COC(=O)c1ccc2c(C)c(C3(O)CCCCC3)[nH]c2c1 do in these assays?
KLK7 zymogen act: 38.0*; V-ATPase pHluor: 0.0; ADAM10 inh: inactive; ADAM17 inh: inactive; proKLK7 act conf: -80.0; EDANS-DABCYL int: -81.7

What do the screens show for `C=C(C)Cn1c2ccc(NC(=O)NCCc3ccccc3)cc2c(=O)n1C`?
KLK7 zymogen act: 27.4*; ADAM10 inh: inactive; ADAM17 inh: inactive; proKLK7 act conf: 8.5; EDANS-DABCYL int: 19.6*

How did Cc1noc(C)c1COc1ccc(C(=O)OCC(=O)Nc2ccc(C(=O)N(C)C)cc2)cc1 do in these assays?
KLK7 zymogen act: 0.0; V-ATPase pHluor: -5.0; ADAM10 inh: -1.6; ADAM17 inh: -3.8

What do the screens show for `CCOC(=O)c1nn(-c2cccc(C)c2)c2nc(-c3ccccc3)c(C#N)c(=O)n12`?
KLK7 zymogen act: 0.8; V-ATPase pHluor: 0.0; ADAM10 inh: -37.6; ADAM17 inh: -12.1

Results for O=S1(=O)CC2c3ccccc3CCN2CN1Cc1ccc(F)cc1 (stereo not given) ?
KLK7 zymogen act: 0.1; ADAM10 inh: 4.5; ADAM17 inh: 2.1

How did CNc1cncc(-c2cccc(NS(C)(=O)=O)c2)n1 do in these assays?
KLK7 zymogen act: 129.6*; ADAM10 inh: inactive; ADAM17 inh: inactive; proKLK7 act conf: 44.7*; EDANS-DABCYL int: 56.5*

Results for O=C1Nc2ccccc2O/C1=C\c1c(F)cccc1Cl ?
KLK7 zymogen act: 17.2*; V-ATPase pHluor: -2.2; ADAM10 inh: inactive; ADAM17 inh: -317.0; proKLK7 act conf: -69.1; EDANS-DABCYL int: -54.0

Results for COC(=O)C1=C(C)N(Cc2cccc(C(F)(F)F)c2)C(=NCc2cc(OC)c(OC)c(OC)c2)NC1c1ccccc1C(F)(F)F (stereo not given) ?
KLK7 zymogen act: -0.4; ADAM10 inh: -4.1; ADAM17 inh: -4.3

Results for Cn1c(=O)c2cc(NC(=O)NCCc3ccccc3)ccc2n1Cc1ccc(F)cc1 ?
KLK7 zymogen act: 15.8*; ADAM10 inh: inactive; ADAM17 inh: inactive; proKLK7 act conf: 0.6; EDANS-DABCYL int: -0.4

Results for CC1(C)CC(=O)C2=C(C1)N(CCN1CCOCC1)C1=C(C(=O)CC(C)(C)C1)C2c1cccc(Cl)c1 ?
KLK7 zymogen act: 25.6*; V-ATPase pHluor: -2.4; ADAM10 inh: inactive; ADAM17 inh: -244.5; proKLK7 act conf: 2.4; EDANS-DABCYL int: 8.1*

How did O=C(Nc1nc2ncccn2c1-c1ccc(F)cc1)c1ccccc1 do in these assays?
KLK7 zymogen act: 2.8; ADAM10 inh: -133.4; ADAM17 inh: -38.4

Results for COc1ccc(NC(=O)NCCCN2CCN(c3ccc(F)cc3)CC2)cc1OC ?
KLK7 zymogen act: -0.2; ADAM10 inh: -7.2; ADAM17 inh: -1.3

What do the screens show for `C[C@@H]1CC(=O)NN=C1c1ccc(NN=C(C#N)C#N)cc1`?
KLK7 zymogen act: 0.1; ADAM10 inh: -10.6; ADAM17 inh: -2.7

Screening results as filed in PubChem.
